Screening data (PubChem BioAssay)
KB-3-1 tox: KB-3-1 parental cell cytotoxicity; Potency, µM (series often up to 46.1 µM), actives largely listed as cytotoxic; KB-3-1 viability, CellTiter-Glo ATP luminescence, 72 h; 1.4% of 400,000 active; AID 1347075; further: nearly all actives have a fitted effect of over 60% in size
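KB-3-1 parental drug-naive adenocarcinoma cells in DMEM/10% FBS, incubated 72 h at 37 C with pin-transferred compounds across a concentration series. Viability by CellTiter-Glo luminescence; concentration-response curves fitted after normalization.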
MCF10A rerep: induces DNA re-replication in MCF 10a normal breast cells; MCF 10A DNA re-replication, Hoechst nuclear intensity, 48 h; Potency, µM (doses to about 46.1 µM), hits mostly activators; 2.9% of 350,000 active; AID 624296; further: nearly all actives have a fitted effect of over 50% in size
KB-V1 cytotox: KB-V1 MDR subline cytotoxicity; KB-V1 MDR cells viability, CellTiter-Glo, 72 h; Potency, µM (series often up to 46.1 µM), actives largely listed as cytotoxic; 3.4% of 400,000 active; AID 1347076; further: nearly all actives have a fitted effect of over 60% in size
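Cytotoxicity via CellTiter-Glo luminescence after 72 h compound exposure at 37 degrees C. Cells: drug-selected KB-V1 line, DMEM phenol-red free plus 10% FBS. Compounds tested at multiple concentrations; normalized data fitted to concentration-effect curves.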
ELG1 DNA repair: inhibitors of ELG1-dependent DNA repair in HEK293T cells | Potency, µM (doses to about 46.1 µM), hits mostly inhibitors | HEK293T ELG1-luciferase reporter, luminescence, 16 h; DNA damage induced by 5-fluorouridine | 2.3% of 330,000 active; further: nearly all actives have a fitted effect of over 55% in size
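Step one: seed 2,000 cells per well. Step two: pin-transfer compound or DMSO alongside 5-fluorouridine. Step three: incubate 16 hr, 37 °C, 5% CO2. Step four: add ONE-Glo, wait 30 min, read luminescence.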
SW480 rerep: inducers of DNA re-replication in SW480 colon cancer cells | SW480 DNA re-replication, Hoechst DNA content imaging, 48 h | Potency, µM (doses to about 46.1 µM), most hits filed as activators | 1.8% of 340,000 active; further: nearly all actives have a fitted effect of over 55% in size
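Hoechst fluorescence of nuclei (405 nm excitation, 500-530 nm emission) measured by plate-scanning imager after 48 hr compound exposure at 37 C; re-replication scored as increased number of nuclei with elevated intensity.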
Numbers stand for hits; – = inactive; ? = inconclusive; · = no result shown; [ ] = another dose, or the depositor's remark. A selection: hits, their analogues and other compounds. The true share with any hit is near 8.1%. The call rests on the fitted dose curve; in most records, active means well fitted curve in the direction sought with a large enough effect; inconclusive means small, poorly fitted or top-dose-only effect, or another doubt; inactive means no such curve, though single readings can be large; an effect the other way counts as inactive or inconclusive.

SMILES | KB-3-1 tox | MCF10A rerep | KB-V1 cytotox | ELG1 DNA repair | SW480 rerep
O=C(CCN1CCN(c2ccccc2F)CC1)c1ccc(Br)cc1 | – | ? | – | – | ?
CC1CCN(S(=O)(=O)c2ccc(C(=O)Nc3nnc(C4CC4)o3)cc2)CC1 | ? | ? | – | – | 13µM
OCC1(Cc2ccc(Cl)cc2)CCN(CCCc2ccccc2)CC1 | – | ? | – | – | 18µM
COc1ccc(CNC(=O)C2Cc3c(-c4ccc5c(c4)OCO5)ccnc3O2)cc1OC (stereo not given) | 21µM | · | 9.2µM | · | ·
Cc1sc2ncnc(NCc3ccccc3)c2c1C | 23µM | – | ? | ? | –
CNc1ccc2ncc(-c3cccc(C(=O)N(C)C)c3)n2n1 | – | · | ? | · | ·
Cc1cccc(Nc2cnn(C34CC5CC(CC(CC(=O)O)(C5)C3)C4)c(=O)c2Cl)c1 | – | – | – | – | –
COc1ccc(NC(=S)N(CCc2c(C)[nH]c3ccccc23)Cc2cccnc2)cc1 | – | – | – | – | –
COc1ccc(C)cc1S(=O)(=O)N(C)CC(=O)N1CCCCC1 | – | – | ? | · | –
CCOc1ccc(NC(=O)c2cc(=O)[nH]c3ccccc23)cc1 | – | ? | – | – | –
CCC(C)Nc1nc(-c2ccccn2)nc2ccccc12 (stereo not given) | 15µM | – | ? | ? | –
COC(=O)/C(=C\Nc1ccc(Cl)cc1Cl)NC(=O)c1ccc(Cl)cc1Cl | ? | 12µM | ? | · | –
COC(=O)C1=C(C)NC(C)=C([N+](=O)[O-])[C@H]1c1ccccc1C(F)(F)F | – | · | – | · | ·
COc1ccccc1NC(=O)COc1ccc(Br)cc1CNCCCN1CCOCC1 | – | ? | – | – | ?
COc1cc(NC(C(=O)Nc2cccc(C(C)=O)c2)c2ccccc2)cc(OC)c1OC (stereo not given) | ? | – | 4.61µM | ? | –
Cc1c(C(=O)N2CCOCC2)oc2ccccc12 | – | – | – | ? | –
CCOC(=O)Cn1c(=O)n(C2CCCCC2)c2nc(-c3cccc(F)c3)nc(C(N)=O)c21 | – | · | – | · | ·
CC1(C)CC(=O)C=C(NCc2cccc(C(F)(F)F)c2)C1 | – | – | ? | – | 9.2µM
O=C(CNC(=O)c1ccccc1)NCC(=O)OCC(=O)c1cccc2ccccc12 | ? | · | – | · | ·
COc1ccc(/C(C)=N/NC(=O)Cn2nc([N+](=O)[O-])cc2C)cc1 | – | – | – | – | –
COc1ccc(CCn2c(C(C)C)nc3c(c(=O)c4ccccc4n3C)c2=O)cc1 | ? | – | ? | 16.4µM | –
Cc1nc(SCC(=O)NCC2CCCO2)c2c3c(sc2n1)CCCC3 (stereo not given) | – | – | ? | – | –
Cc1cc(C)c2c(N)c(-c3nnc(SCc4ccc(Cl)cc4)n3C)sc2n1 | – | – | – | – | –[9.22 µM]
CCC(=O)N(C(=O)CC)N1CCN(c2ccncc2S(=O)(=O)N2CCCCC2)CC1 | 0.029µM | – | – | – | –
CC(=O)Nc1cccc(Oc2ncnc3scc(-c4ccc(C)cc4)c23)c1 | – | – | – | ? | –
SMILES | KB-3-1 tox | MCF10A rerep | KB-V1 cytotox | ELG1 DNA repair | SW480 rerep
Cc1c(C(c2ccccc2)c2c(C)n(C)n(-c3ccccc3)c2=O)c(=O)n(-c2ccccc2)n1C | – | – | – | – | –
CC(=O)Nc1ccc(Nc2nc(C)nc3c2oc2ccccc23)cc1 | – | – | – | ? | –
CC[C@]12c3[nH]c4ccc(Cl)cc4c3CCN1C(=O)[C@@H](CC(=O)NCC13CC4CC(CC(C4)C1)C3)C[C@@H]2C(=O)N1CCN(C(=O)c2ccco2)CC1 | ? | 21µM | ? | 21µM | ?
C#CCCc1ccccc1/C=[N+](/C)[O-] | – | – | – | ? | –
CCSc1nccc(-c2nn(-c3ccc(C)cc3)ccc2=O)n1 | 2.1µM | 5.2µM | 2.6µM | 10µM | 7.3µM
Cc1cc(Br)cn2c(Cc3ccsc3)c(-c3cccc(Br)c3)nc12 | – | · | ? | · | ·
Clc1ccc(-c2nc3cnccn3c2Nc2ccc3c(c2)OCO3)cc1 | – | ? | – | – | –
C[C@H](CCCC(C)(C)O)[C@H]1CC[C@H]2[C@@H]3CC=C4C[C@@H](O)CC[C@]4(C)[C@H]3CC[C@]12C | · | – | · | · | –
O=C(O)Cc1sc(Nc2cccc3ccccc23)nc1-c1ccc(Cl)cc1 | – | 7.3µM | – | – | –
CCN1C(=O)[C@H]2[C@H]3CN=C(SC)N3[C@@](Cc3ccccc3)(C(=O)OC)[C@H]2C1=O | – | – | – | ? | –
COc1cc2c3nnc(-c4ccc(F)cc4)c-3cn(Cc3cccc(F)c3)c2cc1OC | ? | ? | – | – | 6.5µM
C/C(=N\NC(=O)c1ccc(Cn2cc(Br)cn2)o1)c1cccc(NC(=O)C(C)C)c1 | – | – | – | 5.8µM | –
Cc1ccc2nc(C)c(C(=O)NN=C3CCN(C)CC3)n2c1 | – | ? | – | – | 20.6µM
Fc1ccc2nncc(SCc3ccccc3Cl)c2c1 | – | 18µM | – | · | –
CC1=Nc2cc(C(=O)O)ccc2Sc2ccc(C)cc21 | – | – | – | – | –
COc1ccc(C(=O)N/N=C/c2c(CO)cnc(C)c2O)cc1 | – | – | ? | 13µM | –
Cc1ccc2cccc(NC(=O)c3ccc(C#N)cc3F)c2n1 | – | · | – | · | ·
Cc1ccc(NC(=O)CSc2nnc(COc3ccc(Cl)cc3)o2)c(C)c1 | – | · | – | · | ·
COc1ccc(S(=O)(=O)N2CCN(CCC(=O)Nc3ccc(F)cc3)CC2)cc1 | ? | – | 5.2µM | – | ?
COc1ccc(/C(N)=N/OC(=O)Cc2ccc(C)cc2)cc1OC | – | ? | – | – | 2.9µM
Cc1ccc(-c2nc(Nc3cccc(O)c3)c3ccccc3n2)cc1 | – | ? | – | 20.6µM | –
Cc1ccc(-n2c(COCC(=O)O)nc3cccnc32)cc1 | – | · | – | · | ·
COc1ccc(CC(=O)Nc2nc(-c3ccc(F)c(F)c3)cs2)cc1 | ? | ? | ? | 21µM | ?
C=C[C@@H]1c2cc(C)ccc2N(S(=O)(=O)c2ccc(C)cc2)[C@H](c2ccc(C(C)(F)F)cc2)C1(C#N)C#N | – | · | – | · | ·
Cc1ccc(-c2nnc(-c3ccccc3)c(-c3ccccc3)n2)cc1 | – | – | 18.4µM | – | –
SMILES | KB-3-1 tox | MCF10A rerep | KB-V1 cytotox | ELG1 DNA repair | SW480 rerep
CCNC(=O)c1cnc2c(-c3ccccc3)c(C)nn2c1C | – | · | – | · | ·
COc1ccccc1Nc1nc(-c2ccccc2O)nc2ccccc12 | – | – | – | ? | –
CC(C)CCOC(=O)C[N+](C)(C)CCOC1CC2CCC1(C)C2(C)C (stereo not given) | – | 16µM | – | ? | –
N#Cc1cccc(NC(=O)COc2ccc(-n3ccnc3)cc2)c1 | ? | – | – | 13µM | –
O=C(NCC(c1ccc2c(c1)OCO2)N1CCOCC1)c1ccc(F)cc1 (stereo not given) | – | · | – | · | ·
CN(C)CCNc1nc(-c2ccco2)c2c(c1C#N)CC(C)(C)OC2 | – | – | – | – | –
C=CCn1c(COc2ccc3c(c2)CCCC3)nnc1SCC(=O)Nc1cccc(SC)c1 | ? | – | 15µM | – | –
